Source: PubChem BioAssay (several laboratories)
This is a sample that favours compounds with a hit; in the whole collection about 3.9% have one here.
Vc quorum ag: induces V. cholerae light production without autoinducers | activation, % at 18.7 µM | V. cholerae BH1578 lux reporter, luminescence, 6 h | actives 0.16% (n = 350,000); in the data active means activation mostly above about 9.7%, no sharp cut-off; inconclusive means no clear call, values can overlap the other calls; inactive means mostly below about 3.7%
MazEF act: MazEF (E. coli) toxin RNase activation | P0AE70 | FAM/BHQ RNA-DNA oligo cleavage fluorescence, 5 h | activation, % at 20 µM | actives 0.32% (n = 350,000); in the data active means activation above about 50%
Target sequence (P0AE70 whole entry, looked up): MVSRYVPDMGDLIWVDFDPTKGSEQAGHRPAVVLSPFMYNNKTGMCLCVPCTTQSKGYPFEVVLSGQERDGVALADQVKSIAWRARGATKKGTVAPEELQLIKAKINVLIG
Autofluor counter: counter-screen for toxin protease inhibitors: compound fluorescence; compound autofluorescence counterscreen, microsphere flow cytometry; active compounds read high; fluorescence intensity (no concentration beside the values); actives 3.1% (n = 360,000); in the data active means fluorescence intensity above about 16000; inconclusive means no clear call, values can overlap the other calls
Anthrax LF prot: anthrax lethal factor protease inhibition | P15917 | actives 0.12% (n = 360,000) | inhibition, % at 10 µM | AID 588501 | multiplex microsphere protease cleavage assay, LF; further: plate controls were buffer without enzyme for full effect and enzyme alone for no effect
BoNT F protease: inhibitors of Botulinum neurotoxin F light chain protease. actives 0.22% (n = 360,000). AID 588497. Multiplex microsphere protease cleavage assay, flow cytometry. inhibition, % at 10 µM; in the data active means inhibition above about 35%, passing the limit was not always enough; inconclusive means no clear call, values can overlap the other calls; further: plate controls were buffer without enzyme for full effect and enzyme alone for no effect
BoNT-A LC inh2: blocks Botulinum neurotoxin A light chain protease | inhibition, % at 10 µM | actives 0.17% (n = 360,000) | multiplex microsphere protease substrate cleavage, flow cytometry | AID 588499; further: plate controls were buffer without enzyme for full effect and enzyme alone for no effect
Active calls of the source: *; i = inactive; ? = inconclusive; / = no result given. Unless noted, no stated cut-off is given here; in the data, active means inhibition above about 30%; inconclusive means no clear call, values can overlap the other calls; inactive means below that.

SMILES	Vc quorum ag	MazEF act	Autofluor counter	Anthrax LF prot	BoNT F protease	BoNT-A LC inh2
COc1ccc(N2CCN(C(=O)c3ccc(-n4nc(C)cc4C)cc3)CC2)cc1	-2.2	-0.2	25032*	-2.6	-7.9	-3.6
O=[N+]([O-])c1cc(Br)c(O)c(/C=N/Nc2nnnn2-c2cccc3ccccc23)c1	-3.6	-4.4	22718*	-2.8	-0.6	-0.4
O=C(Nc1ccccc1)c1ccc(S(=O)(=O)N(CCO)CCO)cc1	i	3.1	4639	1.9	23.5	1.0
CCCCn1c(N)c(N(CC(C)C)C(=O)c2ccc(C)c(S(=O)(=O)N3CCCCC3)c2)c(=O)[nH]c1=O	-2.4	-3.9	?	-5.4	-8.1	-8.9
CCOc1ccc(NC(=O)C2CC=CCC2C(=O)O)cc1 (centres undefined)	-2.6	-0.7	22332*	-0.5	0.4	0.5
COCCOC(=O)c1c(C)n(C)c2ccc(OC(=O)c3ccccc3F)cc12	0.6	1.1	3227	-22.3	11.1	-1.3
CC1CCN(CC(=O)Nc2nn(-c3ccccc3)nc2C(N)=O)CC1	-1.1	6.3	2054	-0.3	-1.9	0.5
Cc1ccc(NC(=O)CN(C)C(=O)COC(=O)[C@@H](NC(=O)c2ccccc2F)C(C)C)cc1	i	6.0	4862	1.0	-11.5	3.7
CCn1cc(C(=O)NCc2ccco2)c(=O)c2cc(S(=O)(=O)N3CCCCCC3)ccc21	i	-3.1	21862*	-4.1	0.3	?
CCOC(=O)c1sc(NC(=O)CSc2nc(C)cc(-c3ccccc3)n2)c(C#N)c1C	-0.4	-0.1	19559*	-6.6	-1.4	2.2
Cc1cc(OC(=O)N(C)C)nc(SCc2c(Cl)cccc2Cl)n1	-0.6	-11.8	4494	-5.2	-1.0	-1.1
Cc1cccc2c1NC(=O)/C2=C\C(=O)c1cccs1	i	8.2	23425*	-1.5	-5.3	?
CC(=O)N1CCN(C(c2ccccc2)c2nnnn2C(C)(C)C)CC1 (centres undefined)	/	/	6279	9.5	-5.3	-0.1
Cc1ccc(/C=N/Nc2ccc3c(C(F)(F)F)cc(C(F)(F)F)nc3n2)cc1	-1.5	284.5*	2729	-0.9	-9.7	-0.5
COc1ccc(NS(=O)(=O)c2cccs2)c(OC)c1	i	-8.5	2362	-2.4	-5.8	0.3
O=C(NCC(c1ccco1)N1CCCC1)c1cc2ccccc2s1 (centres undefined)	-0.6	-4.6	16777*	6.2	29.3	-3.5
CCCNC(=O)Cn1c(=O)/c(=C\c2ccc(-c3cccc([N+](=O)[O-])c3)o2)s/c1=C\C(=O)C(C)(C)C	-0.3	175.0*	2727	15.5	12.2	32.6*
CCc1ccc(S(=O)(=O)N2CCN(c3ccccc3OC)CC2)cc1	-0.5	0.0	3560	-13.9	?	-4.4
Cc1[nH][nH]c(=O)c1C(c1c(C)[nH][nH]c1=O)c1cn(Cc2ccccc2Cl)c2ccccc12	i	70.6*	2189	-3.4	-7.9	0.4
CC(=O)NC(c1ccc(F)c(F)c1)c1nc(-c2cccc(C(C)C)c2)cs1 (centres undefined)	0.9	/	2954	-3.1	-3.6	0.2
CS(=O)(=O)Nc1ccc(S(=O)(=O)NCCc2ccccc2)cc1	-2.2	3.4	24049*	-3.2	-3.4	-1.5
CCC/C=C/c1ccc(CN2C(C)C(=O)N(Cc3cn(CCC4OCCO4)nn3)CCS2(=O)=O)cc1 (centres undefined)	-0.6	13.3	3733	2.5	-2.2	-0.1
O=C(NC1(C(F)(F)F)NC(=O)N(c2ccc(F)c(Cl)c2)C1=O)c1ccncc1 (centres undefined)	-0.2	0.4	23968*	-4.2	-1.5	-3.0
COc1ccccc1CN1CC(C(=O)NCCCc2ccc(F)cc2)CCC1=O (centres undefined)	-7.1	-10.1	5428	-2.7	-8.5	-4.8
Cc1cccc(NC(=O)COc2cccc3c2CCNC3=O)c1	-7.6	4.3	4020	-3.5	-1.2	-0.5
SMILES	Vc quorum ag	MazEF act	Autofluor counter	Anthrax LF prot	BoNT F protease	BoNT-A LC inh2
COc1ccc(N2CCN(Cc3nc(-c4ccc(Cl)cc4Cl)no3)CC2)cc1	-0.2	-0.2	20566*	-5.7	-6.6	-2.0
CC(=O)c1ccc(OCC(O)CN2CCN(c3ccc(F)cc3)CC2)cc1 (centres undefined)	i	9.7	3899	-6.3	?	-1.7
COc1ccc(/C=N/OCc2nc3c4c(ncn3n2)Oc2ccc3ccccc3c2C4c2ccccc2)cc1 (centres undefined)	-12.5	-29.5	23152*	-0.8	0.4	1.2
O=C(Cc1ccccc1)N1CCC(c2nc(-c3ccc(F)cc3)no2)CC1	i	-2.0	16726*	-10.5	11.7	9.5
COc1ccc2cc(C(=O)C3CCCN(C(=O)c4cc5nc(C)cc(C)n5n4)C3)ccc2c1 (centres undefined)	-0.5	1.6	5530	4.8	-7.6	-1.4
O=C(CN1C(=O)COc2ccccc21)N1CCc2ccccc21	i	-2.0	3695	3.7	20.4	0.2
CCOC(=O)/C(C(N)=NCC(C)C)=C(/O)c1ccccc1	-2.0	1.5	3296	-1.9	-7.5	0.8
COC(=O)[C@]12CCCCC=C1N(Cc1cccc3ccccc13)C(=O)[C@H](CC(=O)NCC13CC4CC(CC(C4)C1)C3)C2	/	/	4509	0.5	-10.9	-1.3
CC(C(=O)Nc1ccncc1)(c1ccccc1)c1ccccc1	0.5	-6.8	2465	0.0	-2.7	-0.4
CCCC(=O)Nc1ccc(S(=O)(=O)Nc2cc(OC)ncn2)cc1	-1.5	-1.2	5858	-0.9	3.5	-1.1
Cc1cc(O)c(NC(=O)c2ccc(Br)o2)cc1C	1.9	2.7	21608*	-3.7	4.3	1.9
CCC1CCCCN1CCCNC(=O)COc1cc(=O)n(C)c2ccccc12 (centres undefined)	5.8	-1.2	20141*	0.5	-1.8	-1.1
Cc1ccc(Nc2nc3c(c(=O)[nH]2)CCCC3)cc1	i	-9.3	12631	-2.6	17.9	0.3
O=C(NCc1ccc(F)cc1)c1noc2c1CCCC2	-0.7	-11.0	19451*	0.2	1.1	2.1
CS(=O)(=O)c1ccc(Cl)c(NC(=O)c2cc(=O)[nH]c3ccc(S(=O)(=O)N4CCOCC4)cc23)c1	i	3.0	?	-1.1	-2.6	-5.1
Cc1cc(C(F)(F)F)nc(SCC(=O)c2cccc([N+](=O)[O-])c2)n1	-0.8	2.1	17551*	0.9	-8.2	-5.3
CCOC(=O)C1=NN(c2ccccc2C)C2=NC(C)=C(C(=O)OC)C(c3cccs3)N12 (centres undefined)	i	2.5	17523*	-10.3	5.5	6.6
NS(=O)(=O)c1cccc(NC(=O)CN2CCN(Cc3ccc4c(c3)OCO4)CC2)c1	-0.3	9.4	2203	-0.3	-4.8	-0.4
CC1CC(C)(C)NC(=S)N1CC(=O)NCc1ccc(Cl)cc1 (centres undefined)	0.2	1.2	2781	0.4	47.0*	4.3
CCCc1cc(N2CCCC(C(=O)NCC)C2)n2ncnc2n1 (centres undefined)	0.6	3.5	20607*	-0.2	0.6	-0.2
COc1cccc(NC(=O)CSc2nc3c(c(-c4ccco4)c2C#N)CCCC3)c1	i	-36.5	23093*	-5.6	1.0	?
